Reference: PubChem BioAssay (NCI)
The panel holds about 83,000 compounds, 20% with a hit somewhere; the sample as a whole holds those more often.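 Cells were grown in 96-well plates and exposed to the test compound at a single concentration for 48 hours; results are reported as percent growth, with values below 10 considered active.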 Unmarked numbers belong to inactive results. Activity calls are given as the source filed them.

Legend:
Assay in all cases: NCI-60 one-dose screen, 48 h (100 = growth as untreated, 0 = no growth, -100 = all killed)
Conditions in all cases: 10 µM unless noted
NCI-H23 lung = test system: NCI-H23 lung
NCI-H226 lung = test system: NCI-H226 lung
NCI-H322M lung = test system: NCI-H322M lung
HOP-62 NSCLC = test system: HOP-62 NSCLC
NCI-H460 lung = test system: NCI-H460 lung
NCI-H522 lung = test system: NCI-H522 lung
A549/ATCC NSCLC = test system: A549/ATCC NSCLC
786-0 renal = test system: 786-0 renal
COLO 205 colon = test system: COLO 205 colon
DU-145 prostate = test system: DU-145 prostate
K-562 leukemia = test system: K-562 leukemia
MALME-3M melanoma = test system: MALME-3M melanoma
MDA-MB-231 breast = test system: MDA-MB-231 breast
RXF 393 renal = test system: RXF 393 renal
SF-268 CNS = test system: SF-268 CNS
SF-295 CNS = test system: SF-295 CNS
SF-539 CNS = test system: SF-539 CNS
UACC-257 melanoma = test system: UACC-257 melanoma
M14 melanoma = test system: M14 melanoma

Row | SMILES | growth (NCI-H23 lung) | growth (NCI-H226 lung) | growth (NCI-H322M lung) | growth (HOP-62 NSCLC) | growth (NCI-H460 lung) | growth (NCI-H522 lung) | growth (A549/ATCC NSCLC) | growth (786-0 renal) | growth (COLO 205 colon) | growth (DU-145 prostate) | growth (K-562 leukemia) | growth (MALME-3M melanoma) | growth (MDA-MB-231 breast) | growth (RXF 393 renal) | growth (SF-268 CNS) | growth (SF-295 CNS) | growth (SF-539 CNS) | growth (UACC-257 melanoma) | growth (M14 melanoma)
1 | C=C1C(=O)O[C@H]2[C@H]1CC/C(COC(=O)N[C@@H](Cc1c[nH]c3ccccc13)C(=O)OC)=C\CC[C@@]1(C)O[C@@H]21 | 68.5% | 58.4% | 80.5% | 68.8% | 40.5% | -71.1% (active) | 47.2% | -48.6% (active) | -69.2% (active) | 20.5% | -1.67% (active) | -38.4% (active) | 25.2% | -55.4% (active) | 46.7% | 72.3% | 25.3% | 11.5% | -45.3% (active)
2 | COC(=O)CSc1ccc(Cl)cc1 | 102% | 123% | 102% | 107% | 109% | 92.2% | 98% | 95.3% | 108% | 111% | 89.6% | 95.5% | 116% | 136% | 119% | 107% | 97.3% | 104% | 103%
3 | O=C(/C=C/c1ccccc1Br)c1cccc(OCCCCOc2cccc(C(=O)/C=C/c3ccccc3Br)c2)c1 | 89.3% | 89.9% | 98.8% | 103% | 95.5% | 90.7% | 87.7% | 104% | 103% | 104% | 94.6% | 99.6% | 104% | 96.9% | 101% | 95.5% | 102% | 94.1% | 88%
4 | O=C(N/N=C/c1ccccc1O)c1ccncc1 | 70.9% | 70.1% | 51.2% | 43% | 25.7% | -20% (active) | 53.6% | 51.1% | 27.4% | 58.3% | 64.9% | 73.6% | 62.8% | 80.7% | 48.3% | 54% | 70.8% | 60.7% | 50.7%
5 | CCCCCCCCCCCCCCCCCC(=O)[O][Sn]([CH2]CCC)([CH2]CCC)[CH2]CCC | -81.7% (active) | -74.6% (active) | -91.4% (active) | -89.5% (active) | -88.9% (active) | -54.3% (active) | -84.1% (active) | -100% (active) | -80.9% (active) | -100% (active) | -42.8% (active) | -85.9% (active) | -57.8% (active) | -98% (active) | -92.8% (active) | -85.3% (active) | -81.6% (active) | -86.1% (active) | -91.1% (active)
6 | C=C1C(=O)O[C@H]2[C@H]1CC/C(COC(=O)NCc1c[nH]c3ccc(OC)cc13)=C\CC[C@@]1(C)O[C@@H]21 | 51.6% | 27.9% | 84.9% | 49.2% | 33.7% | -72.8% (active) | 29.6% | -59.2% (active) | -69.2% (active) | -10.4% (active) | 3.23% (active) | -31% (active) | -6.78% (active) | -93.3% (active) | 45.2% | 63.5% | -23.3% (active) | -16.3% (active) | -48% (active)
7 | CCC(=O)NC1=C(Cl)C(=O)C(NC(=O)CC)=C(Cl)C1=O | 94% | 113% | 107% | 111% | 108% | -82.7% (active) | 103% | 105% | -91.4% (active) | 44.3% | -24.3% (active) | -63.4% (active) | 91.6% | 39.9% | 118% | 137% | 117% | 107% | 93.7%
8 | NS(=O)(=O)c1ccc(CCn2c(SCC(=O)N/N=C/c3ccccc3O)nc3ccccc3c2=O)cc1 | 65.4% | 51.1% | 77.5% | 44.4% | 23.1% | 8.06% (active) | 53.9% | 41.7% | 49.9% | 42.7% | 9.2% (active) | 62.3% | 63.4% | 46.7% | 55.8% | 39.7% | 25.6% | 55.6% | 41.5%
9 | CC(=O)O[C@H]1CC[C@]2(C)[C@H]3CC=C4[C@@H]5CC(C)(C)CC[C@]5(C(=O)OCC(COC(=O)C(Cl)Cl)(COC(=O)C(Cl)Cl)NC(=O)C(Cl)Cl)CC[C@@]4(C)[C@]3(C)CC[C@H]2C1(C)C | 87.6% | 94.2% | 89.1% | 79% | 49.4% | 41.1% | 31.5% | 63.9% | 47.8% | 62.2% | 38.8% | 83.1% | 82.9% | 74.7% | 56.1% | 80.4% | 86.8% | 42.5% | 67.2%
10 | Cc1ccc(NC(=O)c2sc3nc4c(cc3c2N)C(=O)CCC4)cc1Cl | 100% | 102% | 109% | 110% | 106% | 96.1% | 101% | 104% | 128% | 109% | 93% | 112% | 113% | 117% | 115% | 80% | 102% | 95.1% | 122%
11 | CC1CCN(CCCCCOc2ccc3oc4ccc(Cl)cc4c(=O)c3c2)CC1 | 73.6% | 94.7% | 79.8% | 77.1% | 26.6% | 52.9% | 47.5% | 45.8% | 21.7% | 78.9% | 9.6% (active) | 81.6% | 48% | 71% | 77.5% | 78.7% | 74.6% | 5.99% (active) | -54% (active)
12 | Cc1nn(-c2cccc(Cl)c2)c(C)c1N=Nc1ccc(Br)cc1 | 96.9% | 101% | 102% | 86.9% | 103% | 68.6% | 66.1% | 89.7% | 102% | 101% | 89.2% | 95.1% | 93.1% | 110% | 96.5% | 91.8% | 90.7% | 53.2% | 95.6%
13 | Cc1ccc(OC2=C(C#N)C(=N)N3C(=NN2)Sc2c(C)ccc(C)c23)cc1 | 85.3% | 93.4% | 102% | 99.6% | 100% | 90.4% | 98.6% | 110% | 106% | 122% | 98% | 120% | 95.4% | 106% | 113% | 96.7% | 102% | 108% | 109%
14 | Cc1ccncc1NC=O | 101% | 101% | 102% | 109% | 106% | 99.1% | 102% | 103% | 110% | 113% | 107% | 105% | 110% | 111% | 104% | 104% | 102% | 106% | 96.4%
15 | COc1ccc(NC(=O)c2sc3c(=O)[nH]c(C(F)(F)F)nc3c2C)cc1 | 93.4% | 97.7% | 107% | 107% | 115% | 79.5% | 95.2% | 103% | 114% | 118% | 102% | 102% | 112% | 117% | 108% | 111% | 114% | 105% | 116%
16 | Fc1ccc(-c2nc(-c3ccc(-c4nc5ccc(F)cc5[nH]4)cc3)no2)cc1 | 67.7% | 54.9% | 70.5% | 79.6% | 67.4% | 91.4% | 75.4% | 102% | 71.6% | 39.4% | 63% | 68.3% | 74.3% | 79.8% | 66.1% | 73.4% | 69.2% | 87.8% | 62.3%
